Results taken from the supplement of paper PMC11417369.
± gives the standard deviation of the averaged measurements. In all, about 25,000 sequences were measured (“ln(normalized median fluorescence intensity)”: median about 8.6, highest 2% from about 10 on). What follows is part of a selection rich in the highest values, with near analogues and random picks from the rest.

test system: PfAP2-EXP AP2 domain (GST-tagged); test: gcPBM binding intensity (ln(normalized median fluorescence intensity)); higher = stronger DNA binding
Outline: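 Probes on an Agilent 4 × 180k array were primer-extended, double-stranded and 36 bp long, taken from intergenic genomic regions, with negative controls added. GST-tagged P. falciparum DNA-binding domains from E. coli, about 25 μg on average, were applied to the array for 1 h in 1× PBS containing 1% milk, 0.2 mg/ml BSA, 0.5% salmon testes DNA and 0.03% Triton X-100. Binding intensity, obtained after Alexa488 anti-GST antibody detection and a 488 nm scan, is the highest Masliner-normalised natural-log median intensity across replicate spots of either probe orientation.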

Sequence | gcPBM binding intensity (ln)
AAAAATTATGGACACACACACATATATATATATATT [CACACA_site4717] | 8.53 ± 0.31
TATAAGAGAAGAAGAAAAAAAAGGTTTCTATAGAAA [XGTACX_negctrl_site421] | 8.76 ± 0.52
ATAATATCTTTATGTGTGCACATATATATATATATA | 10.1 ± 0.38
CTAACAACCAAACGCACACACACAAAAAAAAAAATA [CACACA_site400] | 8.48 ± 0.42
AAAGGGATAACACCAAAAAAAATAAAAATAAAAATA [GTGCAC_negctrl_site680] | 8.61 ± 0.54
CTTAAATCTACTATTTGTACATATTTTATTATTAAA [XGTACX_site6151] | 8.58 ± 0.37
TCATACGAAATATAAACACACATACAATAAATAAAT [CACACA_site5156] | 8.78 ± 0.44
TATGTATATTTTTTTGTGCACATATATATATATATA | 10.2 ± 0.26
ATCAGATATATATATTGTACATTTATATATAAATCA [XGTACX_site1960] | 8.46 ± 0.36
ACAAAAAAATAAAATATATATATATATATAATATAT [CACACA_negctrl_site805] | 8.58 ± 0.16
GTAAATATATAAACATGTACATATATAAATATATAA [XGTACX_site7262] | 8.51 ± 0.33
AATCGATAACAATGTAGTACCAGAAAAATAAATATT [XGTACX_site8501] | 8.99 ± 0.3
ATATAAAAAAAAAATTGTACAAAAATATATACATAT [XGTACX_site469] | 8.53 ± 0.42
AAAATCTAGGTATTTATACACACTAAAATAATATAC [CACACA_site623] | 8.52 ± 0.3
AAAAAAAATATAATATGTACATATCTATATATCAAC [XGTACX_site4881] | 8.55 ± 0.38
ACATGTACAGAAATTTATATATATATATATATATAT [CACACA_negctrl_site1584] | 10.3 ± 0.33
TATTGTTATTAAAAATGTACATATAAATTTCTTATT [XGTACX_site1409] | 8.32 ± 0.33
ATAAAAATAAATAAATGTACATATATATATATATAT [XGTACX_site1277] | 10.1 ± 0.4
TATAAAAATATATTTACACACTATATATATCGAAAG [CACACA_site1700] | 8.52 ± 0.38
TTTTGAAGCTTTAAAACATATATATATATATATATA [CACACA_negctrl_site184] | 10.3 ± 0.4
TTCTTTTTAATTAATACACACACACCCATATATATA [CACACA_site8719] | 8.83 ± 0.42
CACAATACTTTCATCACACATATATATATATATATA [CACACA_site4677] | 10.1 ± 0.28

Sequence | gcPBM binding intensity (ln)
TATATATATATATATACATGCATACAATTTTATGAG [TGCATGCA_site466] | 10.2 ± 0.29
ATTTGTATATAATATATATAATTTTTTTTTTTTGTT [XGTACX_negctrl_site425] | 8.2 ± 0.31
ATATATATATATATATGTACTAATTAATATTTCGAG [XGTACX_site580] | 10.2 ± 0.47
GACATAGTATTAAGTTGTACATATATAAAAATAAAT [XGTACX_site1583] | 8.65 ± 0.32
ATATATATATATATATGTACTAAGAATTCTTTAAAA [XGTACX_site8476] | 10.3 ± 0.16
TTTATTATTATATTATTTTAATTTTTCTTTAGTACA [GTGCAC_negctrl_site392] | 8.29 ± 0.32
CTTTAAGTTATATGAAGTACAATTTAAAAAAATGAA [XGTACX_site358] | 8.41 ± 0.38
CATACACCCATACATACACACATACATACACCCATA [CACACA_site5124] | 8.67 ± 0.47
TATATATATATATATTGTACTTATGTTTATATTCAT [XGTACX_site6258] | 10.1 ± 0.2
AAACATAAGAAACACACACACATATATATATATATA [CACACA_site3642] | 10.1 ± 0.35
AATGTACAAATACGTACACACATATATATATATATA [CACACA_site1542] | 10.1 ± 0.42
TCATAAATTAAACAAACACACACGTTCTTTTATTTA [CACACA_site713] | 8.38 ± 0.33
ACAAAAAAATGAAAAGAAAAAGATATACCCCAATAT [CACACA_negctrl_site509] | 8.99 ± 0.8
TTTTTTTTGTAGAATTGTACTTATAAAATATATATA [XGTACX_site2116] | 8.19 ± 0.34
ATCATATTTTTATGTGTGCACTTTTTTTTTTTTTTT [GTGCAC_site9555] | 9.02 ± 0.099
TGCATATACTCAAGCACACATATATATATATATATA [CACACA_site4733] | 10.2 ± 0.33
GAAAAAAAAAAAAATACACACAAATTGGTATATAAT [CACACA_site4369] | 8.41 ± 0.39
TATGAATGGTTAAGTACACACATATTAATATATGTA [CACACA_site3490] | 8.49 ± 0.45
AAATAAAATAAAAACATGCACACTTTATTTTTTTTA [CACACA_site2800] | 8.49 ± 0.26
TACAAAAAAATAAATAATAAAAAAAAATATATATAA [XGTACX_negctrl_site344] | 8.38 ± 0.38
ATATATATATATATATGTACATATATCTACATATAT [XGTACX_site7588] | 10.2 ± 0.14
ATAATATCATAATATTGTACATATTTTATTTTAAAT [XGTACX_site1115] | 8.36 ± 0.29

Sequence | gcPBM binding intensity (ln)
TATATATATATAGATGCATGCAATTACATATAACAA [TGCATGCA_site118] | 10.2 ± 0.23
TTATATTATTTTTATACATGCATTTCTATATATTTT [TGCATGCA_site164] | 9.2 ± 0.3
TCAATTTTACTTGTTTGTACATAAAATAATAAGGTT [XGTACX_site3732] | 8.44 ± 0.47
ATGTAGATATATATCTGTACGTATATGTAAATATTA [XGTACX_site1516] | 8.72 ± 0.35
AAAAATTTTAATTAGGAACACACATATATATATATA [CACACA_site9016] | 10.1 ± 0.27
GGATTCAAAAAAAAAAATAAAAGTAAATAATAAATA [TGCATGCA_negctrl_site348] | 8.27 ± 0.42
ATATATATATATGATACATGCATATATTTTTTCTTC [TGCATGCA_site216] | 9.99 ± 0.13
AACTTACTCTTTACAAGTACGTAAAAGAAATAGAAA [XGTACX_site1782] | 8.51 ± 0.41
AATAAATATATATACACACCCATATATATATATATA [CACACA_site2595] | 10.1 ± 0.42
AAAAAAATCACATAATATACTTTATTTTATTTTGTA [GTGCAC_negctrl_site562] | 7.89 ± 0.33
GTGTTTTTTTTAGATTGTACATATATATATATATAT [XGTACX_site4562] | 10.3 ± 0.33
TAATATTGACTATATACACACATATAAATATAAATA [CACACA_site6414] | 8.4 ± 0.33
TCTTATTCAAACGTAAAACGAAGAAGAAAAAAAAAA [CACACA_negctrl_site149] | 8.49 ± 0.41
TAGAAATAAGAAAAATGTACATATAATATTGAAAGT [XGTACX_site3043] | 9.17 ± 0.35
TAAGGAAAAAGAAAAAGTACATTATATAATAAATAG [XGTACX_site3282] | 8.71 ± 0.46
TATATTTCAGGGGGGAGTACAAATTTTTTTATATAA [XGTACX_site1600] | 10.9 ± 0.38
GCCATTAATTTATACACACACATTATGATTTTTTAT [CACACA_site754] | 8.86 ± 0.28
AAAAAATATATATGCACACACAAAAAAACAAATTAA [CACACA_site1278] | 8.78 ± 0.38
TAAATATAAACACAAACACACACATATATATATATA [CACACA_site7978] | 10.1 ± 0.42
ATATATTATTATACATGTACATATATAGATATATAT [XGTACX_site4358] | 8.53 ± 0.35
ATATATATATATATATGTACACATATATATACTCAC [XGTACX_site8043] | 10 ± 0.4
TATGTATTTTTTAAGTGTACCTATATATATATATAT [XGTACX_site7934] | 10.2 ± 0.3

Sequence | gcPBM binding intensity (ln)
TCATATCTTTTGAGCACACATATATATATATAAAGG [CACACA_site3338] | 8.71 ± 0.34
ATTATATATAATATAGTGCATGTAAAAAATAAAACA | 9.23 ± 0.33
TTATACTAAATGAACACACACACATATATATATATA [CACACA_site99] | 10 ± 0.5
TTAACCTTTATATAATACGTATCATCCTCATATATA [CACACA_negctrl_site86] | 8.95 ± 0.61
GTATATATATATTTATGTACTTACCTACATAATTAT [XGTACX_site4435] | 8.84 ± 0.24
AAAAAAAAGGAAAATAAAAATAAAAAAAAATAATAA [XGTACX_negctrl_site601] | 8.53 ± 0.52
TATATAAACACGTACACACACATATAGGTATTTATA [CACACA_site7615] | 8.71 ± 0.49
CACAGACACGGACACACACACACACCCACATATATA [CACACA_site4355] | 8.73 ± 0.41
TAATAAAAAATATATACACACAAATAAATAAATAAA [CACACA_site4037] | 8.75 ± 0.62
TCTTTTAAACAGTACACACACACATCTATATTTATA [CACACA_site6559] | 8.755 ± 0.078
GGAACAAATAATATCACACATATATATATATATATA [CACACA_site5670] | 10.3 ± 0.23
TTTTGATATAAAAAAAGTACATTAATAATATTAATT [XGTACX_site4248] | 8.29 ± 0.37
TAAAATTTACAACACTGTACTTGAATTTATCTTTAA [XGTACX_site241] | 8.25 ± 0.37
AATATTCAATATAAAGTGCATTATTGTGGACCTAAT | 8.77 ± 0.099
TTGTTCATCTTTTTTTTTTTTTTTTTTTTTTAAATC [CACACA_negctrl_site191] | 8.18 ± 0.62
TATATTTGGTTTCATTCATTTTTATAGAAATCTCAA [CACACA_negctrl_site1412] | 8.48 ± 0.47
AACAATTAGAATAACGCATGCATTTATAATATAGAA [TGCATGCA_site595] | 9.52 ± 0.071
AGAGGGGAAAACATGATGCACTAGTATAACCAAGAA | 9.22 ± 0.34
AAAAATACCTTATATATACACACTATGTTTTTCTTT [CACACA_site1192] | 8.71 ± 0.28
GTGAGTGAAATATGCAAACACACACCCGAAAAATGT [CACACA_site3197] | 8.7 ± 0.57
TATATAGAGAGATATGCACACTGTATGAATGCCCCC [CACACA_site5476] | 10.3 ± 0.38
